PubChem BioAssay (Tox21)
Results filed as inconclusive are left out. Activity calls are given as the source filed them. The call rests on the fitted dose curve. Non-standard residues stand in square brackets, D forms with d. Residues, ends and D or L forms follow the SMILES beside them. *: point of attachment. Sta = CC(C)C[C@H](N)[C@@H](O)CC(=O)O; Isovaleryl = CC(C)CC(=O)*

experiment: qHTS assay to identify small molecule agonists of the AP-1 signaling pathway - cell viability counter screen (AID 1159525); conditions: ME-180 (cervical carcinoma) AP-1-bla cells viability, ATP luminescence, 5 h; series mostly up to 76.8 µM; viability change, negative = cytotoxic: at the top concentration; further: nearly all actives have a fitted effect of over 55% in size
From the text: National Center for Advancing Translational Sciences [NCATS]
NIH Chemical Genomics Center [NCGC]
U.S. Environmental Protection Agency [EPA]
National Institutes of Environmental Health Sciences [NIEHS]
National Toxicology Program [NTP]
U.S. Food and Drug Administration [FDA]
Activator protein-1 (AP-1), a transcription factor, plays an important role in tumor genesis by regulating genes involved in cell proliferation, differentiation, apoptosis, and angiogenesis. AP-1 activity is induced by a complex network of signaling pathways that involves extracellular signals, such as growth factors. The AP-1 protein complex formed from c-Fos and c-Jun binding to the AP-1 response element results in transcriptional activation of genes containing such elements within their promoter.
Low molecular weight molecules have been discovered and developed to modulate various components of these signaling pathways, for example, MAP kinase inhibitors. However, many points of pathway modulation remain untested due to the lack of chemical probes making this signaling locus of general interest.
Using a beta-lactamase reporter-gene under control of the AP-1 response element, a cell-based assay [CellSensor(TM) AP-1-bla ME-180 developed by Invitrogen Corp.] was used to measure EGF-induced signaling. The Tox21 10K library compounds were measured for their ability to positively modulate the action of EC50 EGF on reporter gene activity. Compounds were screened in a 15-pt titration series in 1536-well format. The cytotoxicity of the Tox21 compound library against this cell line was tested in parallel by measuring the intra cellular ATP content in the same wells.
Tox21 Assay Protocol Summary:
2500 cells/5uL in Opti-MEM medium containing 0.5% dialyzed FBS, 0.1 mM NEAA, 1 mM sodium pyruvate and 10 mM HEPES was dispensed into 1536-well black wall/clear bottom plates using a Multidrop dispenser and cells were cultured at 37 degrees Celsius overnight. Next day 23 nL of compounds dissolved in DMSO, positive controls or DMSO were delivered to each well using a pin tool. The plates were incubated at 37 degrees Celsius for 5 hours. 1 uL of LiveBLAzerTM B/G FRET substrate (Solution A+B+C+D) was added to each well using a Flying Reagent Dispenser. After incubated at room temperature for 2.5 hours the plates were measured on an EnVision plate reader at Excitation 405nm, Emission1=460nm and Emission 2=530nm. The %Activity was determined from the ratio of 460nm/530nm.
After the plates were read for Beta-Lactamase assay on Envision; 3 ul Cell Titer Glo (Promega) was added to measure the cytotoxicity and the plates were then incubated at RT in dark for 30 min. The luminescence was read on ViewLux (Perkin Elmer, Shelton, CT) using 6 sec exposure. ViewLux data was expressed as relative luminescence units.
For primary data analysis, raw plate reads for each titration point were first normalized relative to […] EGF control (100%) and DMSO only wells (basal, 0%).
For primary data analysis for viability assay, raw plate reads for each titration point were first normalized Tetra n-octyl ammonium bromide control (-100%) and DMSO (control, 100%).

Question: For CC1=C(O)C(=O)CO1, which “viability change, negative = cytotoxic” value is on record?
Answer: -3.33% (inactive)

Question: Which “viability change, negative = cytotoxic” value does the source give for COCc1nnc(-c2ccc[n+]([O-])c2)n1-c1c(Cl)c(Cl)cc2[nH]c(=O)c(=O)[nH]c12 here?
Answer: 1.39% (inactive)

Question: With COC(=O)c1ccc(C(=O)O)cc1 as the compound, how does the “viability change, negative = cytotoxic” value read?
Answer: 9.57% (inactive)

Question: With CC/C=C/CCCCCCCCCCOC(C)=O as the compound, how does the “viability change, negative = cytotoxic” value read?
Answer: -0.66% (inactive)

Question: Which “viability change, negative = cytotoxic” value does the source give for O=C1c2ccccc2C(=O)N1CO here?
Answer: 0.0672% (inactive)

Question: With C=CCN1CCc2nc(N)sc2CC1 as the compound, how does the “viability change, negative = cytotoxic” value read?
Answer: 0.799% [at 35.3 µM] (inactive)

Question: Which “viability change, negative = cytotoxic” value does the source give for CCNC(=O)C(C)OC(=O)Nc1ccccc1 (stereo not given) here?
Answer: -26.4% (inactive)

Question: With CC(=O)Oc1ccc(C(C)=O)cc1 as the compound, how does the “viability change, negative = cytotoxic” value read?
Answer: 2% (inactive)

Question: Which “viability change, negative = cytotoxic” value does the source give for CCOC(=O)CC here?
Answer: -0.12% (inactive)

Question: For CCC(=O)OCCOc1ccccc1, which “viability change, negative = cytotoxic” value is on record?
Answer: 3.8% (inactive)

Question: Which “viability change, negative = cytotoxic” value does the source give for CCCCCCCCCCCCCCBr here?
Answer: 6.45% (inactive)

Question: With CCCCCCCCCCCCCC(=O)OCC as the compound, how does the “viability change, negative = cytotoxic” value read?
Answer: 2.38% (inactive)

Question: With COC(=O)c1cc(Cl)c(NC(C)=O)cc1OC as the compound, how does the “viability change, negative = cytotoxic” value read?
Answer: 4.07% [at 35.3 µM] (inactive)

Question: Which “viability change, negative = cytotoxic” value does the source give for CN(C)c1cc(NC(=O)CNC(C)(C)C)c(O)c2c1C[C@H]1C[C@H]3[C@H](N(C)C)C(=O)C(C(N)=O)=C(O)[C@@]3(O)C(=O)C1=C2O here?
Answer: -0.234% [at 35.3 µM] (inactive)

Question: Which “viability change, negative = cytotoxic” value does the source give for COc1cc2nc(N3CCN(C(=O)C4CCCO4)CC3)nc(N)c2cc1OC (stereo not given) here?
Answer: -10% [at 35.3 µM] (inactive)

Question: Which “viability change, negative = cytotoxic” value does the source give for O=C(O)CCC(=O)Nc1ccc(S(=O)(=O)Nc2nccs2)cc1 here?
Answer: -4.31% [at 35.3 µM] (inactive)

Question: Which “viability change, negative = cytotoxic” value does the source give for CC(C)(Sc1cc(C(C)(C)C)c(O)c(C(C)(C)C)c1)Sc1cc(C(C)(C)C)c(O)c(C(C)(C)C)c1 here?
Answer: 0.142% [at 35.3 µM] (inactive)

Question: With COC(=O)N/N=C/c1c[n+]([O-])c2ccccc2[n+]1[O-] as the compound, how does the “viability change, negative = cytotoxic” value read?
Answer: -15.7% [at 35.3 µM] (inactive)

Question: For COc1cnc(NS(=O)(=O)c2ccc(N)cc2)nc1, which “viability change, negative = cytotoxic” value is on record?
Answer: -6.13% [at 35.3 µM] (inactive)

Question: Which “viability change, negative = cytotoxic” value does the source give for O=C(O)Cc1c(Cl)ccc(Cl)c1Cl here?
Answer: -7.38% (inactive)

Question: With O=C1CC2(CCCC2)CC(=O)N1CCNCC1COc2ccccc2O1 (stereo not given) as the compound, how does the “viability change, negative = cytotoxic” value read?
Answer: 3.92% [at 35.3 µM] (inactive)

Question: Which “viability change, negative = cytotoxic” value does the source give for CC(C)OC(=O)C(C(=O)OC(C)C)=C1SC=CS1 here?
Answer: -24.4% [at 35.3 µM] (inactive)

Question: With CC(C)(C)C(=O)CC(=O)C(C)(C)C as the compound, how does the “viability change, negative = cytotoxic” value read?
Answer: 0.0953% (inactive)

Question: For CC(C)(O)CCCC1=CCC(C=O)CC1 (stereo not given), which “viability change, negative = cytotoxic” value is on record?
Answer: -2.88% (inactive)

Question: With O=Cc1ccc(C(=O)O)cc1 as the compound, how does the “viability change, negative = cytotoxic” value read?
Answer: 0.256% (inactive)

Question: Which “viability change, negative = cytotoxic” value does the source give for CSC(=O)c1cccc2nnsc12 here?
Answer: 9.5% (inactive)

Question: Which “viability change, negative = cytotoxic” value does the source give for CC(C)CC(=O)N[C@H](C(=O)N[C@H](C(=O)N[C@@H](CC(C)C)[C@@H](O)CC(=O)N[C@@H](C)C(=O)N[C@@H](CC(C)C)[C@@H](O)CC(=O)O)C(C)C)C(C)C (Isovaleryl-VV[Sta]A[Sta]-OH) here?
Answer: -21.2% [at 35.3 µM] (inactive)

Question: Which “viability change, negative = cytotoxic” value does the source give for CC(C)c1cc(C(C)C)cc(C(C)C)c1 here?
Answer: -0.631% (inactive)

Question: For C=CC(=O)OCCOCCOCC, which “viability change, negative = cytotoxic” value is on record?
Answer: 6.19% (inactive)

Question: Which “viability change, negative = cytotoxic” value does the source give for COC(=O)c1ccc(NC(C)=O)cc1OC here?
Answer: -3.71% [at 35.3 µM] (inactive)

Question: Which viability change, negative = cytotoxic does the source give for CCCCCCCCCCCCCCCC(=O)OC here?
Answer: -12.9% [at 15.8 µM] (inactive)

Question: For CCc1ncc(C)[nH]1, which “viability change, negative = cytotoxic” value is on record?
Answer: -5.42% (inactive)

Question: Which “viability change, negative = cytotoxic” value does the source give for CC(C)(C)OC=O here?
Answer: 1.54% (inactive)

Question: For CC(C)(O)c1ccc(C(C)(C)O)cc1, which “viability change, negative = cytotoxic” value is on record?
Answer: 6.05% (inactive)

Question: For CC(=O)c1c(C)cc(C(C)(C)C)cc1C, which “viability change, negative = cytotoxic” value is on record?
Answer: -5.27% (inactive)

Question: Which “viability change, negative = cytotoxic” value does the source give for CCCC[O][Al]([O]CCCC)[O]CCCC here?
Answer: 7.05% (inactive)

Question: With Clc1cc(Cl)c(Cl)c(Cl)c1Cl as the compound, how does the “viability change, negative = cytotoxic” value read?
Answer: 9.69% (inactive)

Question: For CCCC(=O)C(CC)Sc1ccoc1C (stereo not given), which “viability change, negative = cytotoxic” value is on record?
Answer: -2.37% (inactive)

Question: With c1cc2ccc3ccc4ccc5cccc6c(c1)c2c3c4c56 as the compound, how does the viability change, negative = cytotoxic read?
Answer: -12.5% [at 2.72 µM] (inactive)

Question: Which “viability change, negative = cytotoxic” value does the source give for CCCCCCCOC(C)=O here?
Answer: 10.6% (inactive)
